Legend:
Test in all cases: PBM binding z-score (relative to random genomic background probes); higher = stronger binding; sequences stand for … in GC…GCGATTGACAGCGTAGAATGAAGG
[1] = test system: FXR:RXRa (NR concentration 270 nM, RXRa partner concentration 90 nM)
Procedure, shortened: (§1)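 Antibodies against each partner of ligand-free nuclear receptor dimers (one per run) detected binding on custom Agilent 4×180K protein-binding microarrays after 1 h incubation. The double-stranded probes had 34-nt variable regions carrying direct-repeat seeds, single-nucleotide variants, half-site ablations and random human genomic background sequences. Binding z-scores, from regression-normalized fluorescence, use the random background probes as reference.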

[2] = test system: LXRa:RXRa (NR concentration 270 nM, RXRa partner concentration 90 nM)
Procedure, shortened: as §1

[3] = test system: LXRa homodimer (NR concentration 270 nM)
Procedure, shortened: as §1

[4] = test system: LXRb:RXRa (NR concentration 270 nM, RXRa partner concentration 90 nM)
Procedure, shortened: as §1

[5] = test system: LXRb homodimer (NR concentration 270 nM)
Procedure, shortened: as §1

[6] = test system: PPARa:RXRa (NR concentration 270 nM, RXRa partner concentration 90 nM)
Procedure, shortened: as §1

[7] = test system: PPARg:RXRa (NR concentration 180 nM, RXRa partner concentration 90 nM)
Procedure, shortened: as §1

[8] = test system: PPARg:RXRa 270nM:90nM, anti-RXR (NR concentration 270 nM, RXRa partner concentration 90 nM)
Procedure, shortened: as §1

[9] = test system: PPARg:RXRa 30nM:10nM, anti-RXR (NR concentration 30 nM, RXRa partner concentration 10 nM)
Procedure, shortened: as §1

[10] = test system: PPARg:RXRa 90nM:30nM, anti-RXR (NR concentration 90 nM, RXRa partner concentration 30 nM)
Procedure, shortened: as §1

Sequence	PBM binding z-score [1]	PBM binding z-score [2]	PBM binding z-score [3]	PBM binding z-score [4]	PBM binding z-score [5]	PBM binding z-score [6]	PBM binding z-score [7]	PBM binding z-score [8]	PBM binding z-score [9]	PBM binding z-score [10]
CCTCGGAGGACAACAGGAGGTCACAGCTGCCAGA	2.75	3.93	3.82	2.82	-0.268	3.42	1.76	2	-0.188	1.1
GGCACGAGGGCAAAGTTGATAGCATCTGTCGACG	1.44	1.01	-0.378	0.776	-0.874	3.29	6.13	6.24	4.26	6.86
CCGAGTAGGTTCTGGGGCATTCAGGCAACGGTGA	-0.196	-0.351	-0.153	-0.391	-0.906	0.158	-0.108	0.645	-0.76	0.156
TCATATAGGTATACAGGTGAAAGTCCGTAAGTTA	1.01	1.13	0.26	1.2	0.257	1.9	2.4	3.24	3.8	3.58
ATATGTATGTTAAGGGTCATTCAGGTTGGTTCGC	4.05	4.15	3.41	4.46	1.5	5.66	8.29	7.83	8.13	8.7
TGAATGAGGTTATAAAATCAGGGAACGTTGCAAA	0.804	0.908	-0.31	1.02	0.05	2.15	0.802	1.19	0.684	1.09
ACTTACGGGTCACCGAGGTTATAGCACGCGTATA	7.33	5.59	1.1	4.77	0.402	6.19	7.11	6.57	3.18	5.44
TCATATAGGTAAATGCTAGGTGTAAGTCCGATCT	0.454	0.941	0.2	0.659	-0.0969	1.05	0.749	2.17	3.9	2.97
TCATATAGGTAAAGCTGAAAGTCGAACGATATGA	0.358	0.331	-0.286	0.366	-0.268	0.995	0.806	1.97	3.45	2.72
CGTCAAAGTTCAACTAAGGTAACCTAAAGCACGC	7.07	6.1	4.45	4.4	2.21	5.35	5.27	5.95	2.33	4.85
CCTACTGGGCCATTCCGAGGTCATTGATCATATG	2.71	3.36	4.85	3.28	0.27	3.5	1.58	2.59	0.281	1.54
GCCTATAGGTAATACAAGGTGAAAGTCCGATTGT	2.26	2.68	-0.0258	0.783	-0.465	1.28	0.667	0.826	0.0563	0.57
CAAACTAGGTCATTGACAGGACAGTGAATAGTAA	4.7	3.38	0.946	2.29	0.688	4.71	7.82	6.85	3.97	6.16
CGTCCAAGGTCAGAGAGGTTAGTGAATGCCGAGT	5.32	3.46	0.378	2.89	-0.248	4.18	2.47	2.56	0.275	1.48
CCTACTGGGCCACGGTCATTGATCAGTCAAAGCA	-0.282	-0.19	0.043	-0.408	-0.712	1.3	2.11	2.06	-0.0299	1.1
GGAACGAGGGCATTCCAGTTGATAGCATGGCGAT	1.15	1.43	-0.298	0.454	-0.264	1.42	0.909	0.848	-0.214	0.301
CAAACTAGGTCAAGAGGTCGAAGTCCGCTTCCCG	5.04	4.11	1.22	2.77	0.502	5.23	8.83	7.41	5.95	7.63
TCGAGTAGGTAAGTCGGGGCATTCAGCCAACATA	-0.0236	-0.0704	-0.439	-0.175	-0.922	0.0443	-0.3	0.0863	0.929	0.572
CCGACTGGGGAAGAAAGGTTACCATACCATCCGG	0.169	0.579	-0.0766	0.683	-0.64	2.22	1.84	3.17	1.15	2.6
